Where “and” joins values, the source holds several entries; their conditions need not be identical. Equal entries are not always repeated. This is part of a sample that, as a whole, favours compounds with a hit. Of some 79,000 tested, about 15% had one in any assay. Unmarked numbers belong to inactive results. Calls of active or inactive are those of the source. Rule as the data show it: active = growth inhibition above about 70%; inactive = the rest.

Here are results for 19 compounds from PubChem BioAssay (NCI).

A short description of test [1]: NCI Yeast Anticancer Drug Screen. Data for the rad50 strain (AID 155).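 Also: 0% = growth of vehicle-only cultures of the same strain.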 The following applies: S. cerevisiae rad50 strain growth inhibition; at 50.0 µM; hits give high values. The procedure, abridged:
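Growth of the mutant yeast was measured after compound exposure and referenced to vehicle-treated cultures.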

Test [2] can be described thus: NCI Yeast Anticancer Drug Screen. Data for the mec2-1 strain (AID 157). The following applies: S. cerevisiae mec2-1 strain, at 50.0 µM, hits give high values. The procedure, abridged:
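Strain: mec2-1 (DNA repair/cell cycle alteration). Compound exposure, then growth measured; inhibition expressed relative to vehicle.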

A short description of test [3]: NCI Yeast Anticancer Drug Screen. Data for the sgs1 mgt1 strain (AID 161).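 Also: 0% = growth of cultures given vehicle only.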 To be noted: S. cerevisiae sgs1 mgt1 strain, at 50.0 µM, hits give high values. The procedure, abridged:
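Mutant yeast exposed to compound; growth scored against vehicle-only wells.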

The nature of test [4]: NCI Yeast Anticancer Drug Screen. Data for the cln2 rad14 strain (AID 165).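 Also: 0% = growth equal to vehicle treated cultures.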 The following applies: S. cerevisiae cln2 rad14 strain, at 50.0 µM, hits give high values. The procedure, abridged: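 Compounds are applied to the cln2 rad14 yeast strain, and growth is then compared with that of vehicle-treated cultures to give inhibition.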
Test [5] can be described thus: NCI Yeast Anticancer Drug Screen. Data for the bub3 strain (AID 167). To be noted: S. cerevisiae bub3 mutant strain, at 50.0 µM, hits give high values. The procedure, abridged: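 Whole-cell yeast assay. The mutant strain was incubated with compounds, and growth inhibition was determined by comparison with vehicle-treated cells.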
Test [6] in a line: NCI Yeast Anticancer Drug Screen. Data for the mlh1 rad18 strain (AID 175). The following applies: S. cerevisiae mlh1 rad18 strain growth inhibition; at 50.0 µM; hits give high values. The procedure, abridged: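 Read-out is yeast growth inhibition, calculated against vehicle-only controls. The compound was applied to a strain engineered with DNA damage repair alterations.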

Regarding `[F][Sn]([c]1ccc(Cl)cc1)([c]1ccc(Cl)cc1)[c]1ccc(Cl)cc1`, the growth inhibition was 98.2% (active) in test [1]; 95.2% (active) in test [2]; 98.5% (active) in test [3]; 95.9% (active) in test [4]; 96.2% (active) in test [5]; 98.2% (active) in test [6].

For `CCOP(=S)(N/N=C/c1ccc(C)s1)OCC`, the growth inhibition was -19.3% in test [1]; -27.2% in test [2]; 5.45% in test [3]; -12.3% in test [4]; 7.65% in test [5]; -30.8% in test [6].

As to `CS(=O)(=O)CCC(N)P(=O)(O)O` (centres undefined), the growth inhibition is -45.9% in test [1]; -47.9% in test [2]; -48.5% in test [3]; -9.4% in test [4]; -21.8% in test [5]; -30.8% in test [6].

Regarding `COC(=O)C1=CO[C@@H](C)[C@@H]2CN3CCc4c([nH]c5cc(OC)ccc45)[C@H]3C[C@H]12`, the growth inhibition in test [1] was -43.8%; in test [2] it was -32.6%; in test [3], -34%; in test [4] it was -30.1%; in test [5] it was -2.05%; in test [6], -41%.

`CCCC[As](=O)(O)C(C)C`: the growth inhibition is 5% in test [1]; 9.25% in test [2]; 2.5% in test [3]; 16% in test [4]; 6.95% in test [5]; 14.1% in test [6].

Take `Cn1c(O)c(N=O)c(=O)n(C)c1=O`: the growth inhibition in test [1] is 29.4% and 20.9%; in test [2], 9.85% and -9.05%; in test [3], -0.6% and 8.4%; in test [4], 7.75% and -1.1%; in test [5], -9.85% and -6.3%; in test [6], -13.7% and 13.4%.

Consider `[Cu+2].[O-]c1ccc2ccccc2c1N=Nc1ccccc1.[O-]c1ccc2ccccc2c1N=Nc1ccccc1`, for which the growth inhibition in test [1] was -70.1%; in test [2], -13.1%; in test [3], -13.1%; in test [4], -15.9%; in test [5], 2.4%; in test [6], -12.2%.

`O=C1NC(=O)C(CC(Br)CBr)(c2ccccc2)C(=O)N1` (centres undefined): the growth inhibition in test [1] is 16.6%; in test [2], -1.45%; in test [3], 20.8%; in test [4], 11.4%; in test [5], -0.75%; in test [6], 11.2%.

With `COc1ccc(C=C2C(=O)N(C)C(=O)N(C)C2=O)cc1`, the growth inhibition in test [1] was 4.8%; in test [2], 2.1%; in test [3], -13.2%; in test [4] it was 22.3%; in test [5], 28%; in test [6], 36.5%.

Regarding `CN(C)CCCCCCN(C)C`, the growth inhibition in test [1] was -8.85%; in test [2] it was 3.9%; in test [3] it was -12.5%; in test [4], -9.8%; in test [5] it was 6.9%; in test [6] it was -4.75%.

In the case of `C1CC2CCC(N3CCCC3)C(C1)C21OCCO1` (centres undefined), the growth inhibition in test [1] is 11.3%; in test [2] it was 9.75%; in test [3] it was 5.05%; in test [4], -3.2%; in test [5] it was 6.45%; in test [6], -8.9%.

As to `O=NNc1cnccn1`, the growth inhibition in test [1] was -15.2% and -8.45%; in test [2], -23.9% and 1.5%; in test [3], -37.5% and -16.6%; in test [4], -3.8% and 4.05%; in test [5], -19% and -18.5%; in test [6], -8.25% and -21.2%.

Turning to `[Br][Hg][CH]1CCC2CCCC1O2` (centres undefined), the growth inhibition in test [1] is 99.5% (active); in test [2] it was 99.2% (active); in test [3], 99.5% (active); in test [4] it was 99% (active); in test [5] it was 99.3% (active); in test [6], 99.5% (active).

Consider `CCN(CC)c1cc[c]([Hg][O]C(C)=O)cc1`, for which the growth inhibition is 99.2% (active) in test [1]; 99% (active) in test [2]; 99.5% (active) in test [3]; 99.2% (active) in test [4]; 99% (active) in test [5]; 99.2% (active) in test [6].

Regarding `CC(=O)OC1[C@H](n2ccnc2)C[C@H]2[C@@H]3CC=C4CC(N5CCCC5)CC[C@]4(C)[C@H]3CC[C@]12C` (some centres undefined), the growth inhibition in test [1] was 2.1%; in test [2], -9.1%; in test [3], -29.9%; in test [4] it was 7.05%; in test [5], -48.8%; in test [6], -55.4%.

Take `OCCN=Cc1ccccc1O.OCCN=Cc1ccccc1O.[Ni]`: the growth inhibition in test [1] was 32.2%; in test [2], 7.3%; in test [3], 17.9%; in test [4], -26.4%; in test [5], 12.8%; in test [6], 18.4%.

With `CNC(P(=O)([O-])[O-])P(=O)([O-])[O-].N.N.[Pt+2]`, the growth inhibition in test [1] was -0.2%; in test [2], -16.3%; in test [3], -47.2%; in test [4] it was -17.1%; in test [5] it was -8.65%; in test [6] it was -15.7%.

Turning to `CCNC(=S)S`, the growth inhibition in test [1] was -7.35%; in test [2], -8.4%; in test [3] it was -13.1%; in test [4], -0.6%; in test [5] it was -2.25%; in test [6] it was -3.75%.

On to `N#CCc1ccccc1`, for which the growth inhibition in test [1] is 8.5% and -45.5%; in test [2], 17.6% and 3.2%; in test [3], -7.35% and -21.4%; in test [4], 13.7% and 5.6%; in test [5] it was 15.4% and -1.05%; in test [6], 4.85% and -6.65%.
